Test results reported in the supplement of paper PMC11732987, “Enantioselective OTUD7B fragment discovery through chemoproteomics screening and high-throughput optimisation” (Communications Chemistry, 2025).

Tests used:
Assay in all cases: log2 ratio of Biotin-Ahx-Ub-VS probe labelling (fragment/DMSO); higher = less target engagement (more negative = stronger competition), active = hit call of the paper (q ≤ 0.05, log2 ratio ≤ -1)
Conditions in all cases: compound concentration: 200 uM; treatment time: 3 h
USP19 = target: T1, USP19 (UniProt O94966)
T1 sequence (whole entry): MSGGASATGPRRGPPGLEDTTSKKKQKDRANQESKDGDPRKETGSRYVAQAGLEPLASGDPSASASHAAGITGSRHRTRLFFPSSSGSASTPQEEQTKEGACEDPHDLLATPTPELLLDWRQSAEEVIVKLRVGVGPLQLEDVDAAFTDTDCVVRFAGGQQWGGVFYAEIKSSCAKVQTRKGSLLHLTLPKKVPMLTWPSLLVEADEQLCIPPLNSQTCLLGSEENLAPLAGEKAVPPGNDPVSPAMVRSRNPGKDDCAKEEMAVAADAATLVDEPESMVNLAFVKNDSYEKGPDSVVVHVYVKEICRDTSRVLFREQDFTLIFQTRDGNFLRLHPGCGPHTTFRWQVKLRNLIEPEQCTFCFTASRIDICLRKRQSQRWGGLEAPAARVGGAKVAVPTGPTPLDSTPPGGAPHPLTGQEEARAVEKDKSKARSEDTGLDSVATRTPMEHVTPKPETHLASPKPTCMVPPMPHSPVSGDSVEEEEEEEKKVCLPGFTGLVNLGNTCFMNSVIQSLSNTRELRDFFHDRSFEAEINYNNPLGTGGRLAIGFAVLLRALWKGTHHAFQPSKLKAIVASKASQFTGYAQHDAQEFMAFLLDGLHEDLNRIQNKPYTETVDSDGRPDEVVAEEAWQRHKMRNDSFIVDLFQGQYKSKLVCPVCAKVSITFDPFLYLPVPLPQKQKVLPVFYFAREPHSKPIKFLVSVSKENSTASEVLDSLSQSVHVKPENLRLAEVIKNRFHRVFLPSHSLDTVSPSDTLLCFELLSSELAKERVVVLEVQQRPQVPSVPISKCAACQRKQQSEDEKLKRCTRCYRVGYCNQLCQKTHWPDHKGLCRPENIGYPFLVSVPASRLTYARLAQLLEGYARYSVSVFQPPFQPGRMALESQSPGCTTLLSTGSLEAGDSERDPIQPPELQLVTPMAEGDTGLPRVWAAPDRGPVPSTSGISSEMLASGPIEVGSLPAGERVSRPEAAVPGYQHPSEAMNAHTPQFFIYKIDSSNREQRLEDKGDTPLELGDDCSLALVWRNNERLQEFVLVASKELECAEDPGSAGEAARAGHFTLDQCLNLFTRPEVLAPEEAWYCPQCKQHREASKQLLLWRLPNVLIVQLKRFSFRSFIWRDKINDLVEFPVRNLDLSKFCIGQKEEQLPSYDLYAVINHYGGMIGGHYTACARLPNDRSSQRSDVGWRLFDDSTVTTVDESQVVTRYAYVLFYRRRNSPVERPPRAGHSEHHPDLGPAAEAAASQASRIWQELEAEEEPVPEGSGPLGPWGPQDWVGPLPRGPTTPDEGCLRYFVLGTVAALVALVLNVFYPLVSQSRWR
Procedure, shortened: (§1)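 Labelled DUBs from HEK293T lysate were NeutrAvidin-enriched, digested with LysC and trypsin, and run by diaPASEF LC-MS/MS. Before that, each 495 µg sample in Tris/CHAPS/IGEPAL buffer with protease inhibitors was treated in triplicate with fragment at 200 µM or vehicle for 3 h, then with Biotin-Ahx-Ub-VS at 0.5 µM final for 1 h. Values are average log2 ratios of fragment over vehicle by unpaired t-test, based on global-median-normalised Spectronaut label-free quantities from proteins with ≥2 unique peptides.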

USP24 = USP24 (UniProt Q9UPU5)
Sequence of USP24 (Q9UPU5 whole entry): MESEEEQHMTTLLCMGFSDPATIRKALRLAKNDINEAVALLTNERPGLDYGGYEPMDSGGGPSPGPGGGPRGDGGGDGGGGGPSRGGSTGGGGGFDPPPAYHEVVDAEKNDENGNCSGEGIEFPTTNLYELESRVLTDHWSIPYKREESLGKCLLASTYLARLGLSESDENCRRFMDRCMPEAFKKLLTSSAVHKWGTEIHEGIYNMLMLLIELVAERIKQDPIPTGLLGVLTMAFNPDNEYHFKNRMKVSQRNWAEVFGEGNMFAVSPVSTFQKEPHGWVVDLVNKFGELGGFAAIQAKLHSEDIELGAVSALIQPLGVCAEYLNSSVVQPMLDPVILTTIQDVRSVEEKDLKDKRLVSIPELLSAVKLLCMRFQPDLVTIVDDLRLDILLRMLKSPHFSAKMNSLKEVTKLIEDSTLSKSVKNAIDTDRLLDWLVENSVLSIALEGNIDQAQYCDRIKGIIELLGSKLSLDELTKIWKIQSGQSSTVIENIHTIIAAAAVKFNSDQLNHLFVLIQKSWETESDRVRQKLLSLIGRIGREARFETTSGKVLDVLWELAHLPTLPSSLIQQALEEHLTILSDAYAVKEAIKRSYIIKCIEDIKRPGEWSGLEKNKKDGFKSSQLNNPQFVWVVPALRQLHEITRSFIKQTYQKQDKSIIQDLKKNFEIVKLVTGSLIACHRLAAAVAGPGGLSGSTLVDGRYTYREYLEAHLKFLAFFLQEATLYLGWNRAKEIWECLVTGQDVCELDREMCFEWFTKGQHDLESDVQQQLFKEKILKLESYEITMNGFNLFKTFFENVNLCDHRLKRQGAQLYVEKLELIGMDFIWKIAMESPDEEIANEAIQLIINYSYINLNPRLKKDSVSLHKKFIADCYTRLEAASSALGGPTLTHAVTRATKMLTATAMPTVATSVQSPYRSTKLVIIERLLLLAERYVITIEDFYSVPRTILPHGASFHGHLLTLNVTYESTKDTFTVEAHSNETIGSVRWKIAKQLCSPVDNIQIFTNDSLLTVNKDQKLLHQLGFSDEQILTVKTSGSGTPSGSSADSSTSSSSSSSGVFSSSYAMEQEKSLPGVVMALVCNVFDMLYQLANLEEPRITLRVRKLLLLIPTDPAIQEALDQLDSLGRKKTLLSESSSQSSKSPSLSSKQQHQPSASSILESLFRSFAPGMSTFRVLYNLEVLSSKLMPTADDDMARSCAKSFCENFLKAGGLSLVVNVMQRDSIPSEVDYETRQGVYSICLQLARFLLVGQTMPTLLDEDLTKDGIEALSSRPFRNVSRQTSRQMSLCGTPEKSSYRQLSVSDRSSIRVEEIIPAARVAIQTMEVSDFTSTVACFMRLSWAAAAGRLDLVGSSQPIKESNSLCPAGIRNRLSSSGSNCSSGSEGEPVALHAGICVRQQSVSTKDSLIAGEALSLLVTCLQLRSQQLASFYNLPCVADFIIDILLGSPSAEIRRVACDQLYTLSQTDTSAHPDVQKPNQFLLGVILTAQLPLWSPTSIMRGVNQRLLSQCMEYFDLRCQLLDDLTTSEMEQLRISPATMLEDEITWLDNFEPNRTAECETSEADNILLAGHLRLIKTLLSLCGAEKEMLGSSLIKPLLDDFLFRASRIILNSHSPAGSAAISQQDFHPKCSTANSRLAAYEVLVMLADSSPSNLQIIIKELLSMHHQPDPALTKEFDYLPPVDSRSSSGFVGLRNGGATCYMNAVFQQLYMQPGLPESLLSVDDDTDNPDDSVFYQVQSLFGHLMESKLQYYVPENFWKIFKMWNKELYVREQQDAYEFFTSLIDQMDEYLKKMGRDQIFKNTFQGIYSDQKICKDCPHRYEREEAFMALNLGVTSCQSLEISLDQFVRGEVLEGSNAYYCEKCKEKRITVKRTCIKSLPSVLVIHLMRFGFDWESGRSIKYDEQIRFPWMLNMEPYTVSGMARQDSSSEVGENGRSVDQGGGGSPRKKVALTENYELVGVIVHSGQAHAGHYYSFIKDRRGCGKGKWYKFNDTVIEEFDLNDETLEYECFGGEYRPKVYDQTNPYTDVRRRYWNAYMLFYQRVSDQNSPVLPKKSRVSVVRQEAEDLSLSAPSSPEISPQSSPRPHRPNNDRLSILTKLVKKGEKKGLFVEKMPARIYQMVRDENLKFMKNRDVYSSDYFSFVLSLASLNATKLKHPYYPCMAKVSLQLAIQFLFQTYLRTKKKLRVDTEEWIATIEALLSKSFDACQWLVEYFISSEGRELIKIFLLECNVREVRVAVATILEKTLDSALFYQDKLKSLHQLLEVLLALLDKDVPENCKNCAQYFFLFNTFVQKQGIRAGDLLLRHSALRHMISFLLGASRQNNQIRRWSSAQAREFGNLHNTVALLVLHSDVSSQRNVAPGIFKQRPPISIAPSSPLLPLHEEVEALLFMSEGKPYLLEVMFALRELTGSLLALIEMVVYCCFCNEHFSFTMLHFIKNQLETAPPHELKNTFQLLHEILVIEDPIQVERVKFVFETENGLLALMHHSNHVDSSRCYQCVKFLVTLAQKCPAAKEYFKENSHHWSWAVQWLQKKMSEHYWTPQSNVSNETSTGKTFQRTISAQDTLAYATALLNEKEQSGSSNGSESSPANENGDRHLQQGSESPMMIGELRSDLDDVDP
Procedure, shortened: as §1

USP25 = target: T2, USP25 (UniProt Q9UHP3)
T2 sequence (whole entry): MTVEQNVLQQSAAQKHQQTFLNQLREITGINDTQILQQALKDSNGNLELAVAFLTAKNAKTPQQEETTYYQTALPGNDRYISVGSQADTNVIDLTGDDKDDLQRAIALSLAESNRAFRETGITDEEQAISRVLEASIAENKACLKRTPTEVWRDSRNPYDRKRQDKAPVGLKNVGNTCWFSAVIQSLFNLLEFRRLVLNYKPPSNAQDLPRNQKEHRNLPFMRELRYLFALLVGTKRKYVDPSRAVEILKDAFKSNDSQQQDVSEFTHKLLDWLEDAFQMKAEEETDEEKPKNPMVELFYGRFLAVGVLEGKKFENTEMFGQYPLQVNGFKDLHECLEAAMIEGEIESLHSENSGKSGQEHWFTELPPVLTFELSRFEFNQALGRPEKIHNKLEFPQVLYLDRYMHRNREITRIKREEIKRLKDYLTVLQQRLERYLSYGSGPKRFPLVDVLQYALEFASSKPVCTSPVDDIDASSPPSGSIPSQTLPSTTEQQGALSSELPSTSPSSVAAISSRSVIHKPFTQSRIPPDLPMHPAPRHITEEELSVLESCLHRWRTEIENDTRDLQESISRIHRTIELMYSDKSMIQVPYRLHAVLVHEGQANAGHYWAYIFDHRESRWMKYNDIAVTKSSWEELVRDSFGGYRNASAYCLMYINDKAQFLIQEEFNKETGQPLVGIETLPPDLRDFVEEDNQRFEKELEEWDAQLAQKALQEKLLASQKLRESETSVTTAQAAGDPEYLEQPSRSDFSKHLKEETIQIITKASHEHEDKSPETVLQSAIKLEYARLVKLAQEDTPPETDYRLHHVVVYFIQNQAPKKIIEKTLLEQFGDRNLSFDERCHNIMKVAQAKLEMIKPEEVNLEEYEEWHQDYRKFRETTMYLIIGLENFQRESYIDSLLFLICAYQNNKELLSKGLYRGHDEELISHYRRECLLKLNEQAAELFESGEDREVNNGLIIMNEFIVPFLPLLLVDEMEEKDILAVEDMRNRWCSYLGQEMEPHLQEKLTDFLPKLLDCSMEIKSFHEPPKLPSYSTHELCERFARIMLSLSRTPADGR
Procedure, shortened: as §1

USP28 = target: T3, USP28 (UniProt Q96RU2)
T3 sequence (whole entry): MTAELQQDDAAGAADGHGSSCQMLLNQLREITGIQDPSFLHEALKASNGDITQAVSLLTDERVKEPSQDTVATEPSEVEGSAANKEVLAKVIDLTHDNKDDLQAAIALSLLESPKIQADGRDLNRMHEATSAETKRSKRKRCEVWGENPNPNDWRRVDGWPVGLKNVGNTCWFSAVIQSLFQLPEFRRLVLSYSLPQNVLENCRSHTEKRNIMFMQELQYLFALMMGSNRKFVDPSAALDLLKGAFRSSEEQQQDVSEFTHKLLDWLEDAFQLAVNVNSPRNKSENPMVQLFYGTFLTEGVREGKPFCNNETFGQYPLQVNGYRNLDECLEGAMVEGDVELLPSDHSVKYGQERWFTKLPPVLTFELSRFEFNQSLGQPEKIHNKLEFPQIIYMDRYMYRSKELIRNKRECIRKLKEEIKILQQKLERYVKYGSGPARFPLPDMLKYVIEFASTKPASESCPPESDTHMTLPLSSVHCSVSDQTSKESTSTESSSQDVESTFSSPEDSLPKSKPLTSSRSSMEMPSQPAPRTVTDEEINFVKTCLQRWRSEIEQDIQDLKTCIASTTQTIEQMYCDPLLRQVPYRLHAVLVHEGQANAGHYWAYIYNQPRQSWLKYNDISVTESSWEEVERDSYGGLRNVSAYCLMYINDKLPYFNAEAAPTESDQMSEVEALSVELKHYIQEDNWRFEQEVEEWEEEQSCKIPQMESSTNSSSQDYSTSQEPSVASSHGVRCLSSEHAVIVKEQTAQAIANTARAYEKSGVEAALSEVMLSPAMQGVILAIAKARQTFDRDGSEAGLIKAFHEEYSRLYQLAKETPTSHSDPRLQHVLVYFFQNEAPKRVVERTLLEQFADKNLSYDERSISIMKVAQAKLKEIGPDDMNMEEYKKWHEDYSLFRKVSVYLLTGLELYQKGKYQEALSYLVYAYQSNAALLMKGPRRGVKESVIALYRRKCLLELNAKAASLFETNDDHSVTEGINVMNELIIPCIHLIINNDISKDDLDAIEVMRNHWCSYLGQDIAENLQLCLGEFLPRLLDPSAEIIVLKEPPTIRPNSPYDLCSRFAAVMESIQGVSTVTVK
Procedure, shortened: as §1

Measured: log2 ratio of Biotin-Ahx-Ub-VS probe labelling

Cc1noc(N2CCN(C(=O)CCl)CC2)n1.Cl
inactive: USP19 -0.238 | USP24 -0.00876 | USP25 -0.13 | USP28 -0.444
